Source: PubChem BioAssay (NCATS)
Where “and” joins values, the source holds several entries; their conditions need not be identical. Identical values can stand only once. Inconclusive results are not listed. Calls of active or inactive are those of the source. Unless noted, calls follow the shape of the dose curve; as a rule, active = well fitted curve in the direction sought with a large enough effect; inconclusive = small, poorly fitted or top-dose-only effect, or another doubt; inactive = no such curve, though single readings can be large; an effect the other way counts as inactive or inconclusive.

Experiments:
[1] = Cell Viability - N2a (AID 540); settings: N2a mouse neuroblastoma cell viability; activity change, negative = cytotoxicity: at 92.2 µM (top of the series);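 also: plate controls were DMSO alone for no effect and tamoxifen control for full effect; nearly all actives have a fitted effect of over 45% in size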
Procedure, shortened: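 CellTiter-Glo ATP luminescence, read 20 min after reagent at room temperature, reported viability following 40 h compound treatment at 37 °C. N2a mouse neuroblastoma cells seeded 1500/well; Hill equation gave AC50.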

[2] = Cellular Toxicity (caspase-3) SHSY5Y (AID 657)
Procedure, shortened: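 Cells plated and incubated 5 h at 37 °C, dosed over a concentration range, incubated 16 h, then given Caspase-Glo 3/7 reagent for 1 h at room temperature before luminescence reading. Staurosporine (10 uM) defined full stimulation.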

[3] = Cell Viability - LYMP1-002 - Assay at 16 hr (AID 948);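 also: 0% = DMSO alone and full effect = 92 µM tetraoctylammonium bromide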
Procedure, shortened: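 Acute cytotoxicity is scored as a concentration-dependent fall in intracellular ATP in a human lymphoblastoid line (LYMP1-002) after 16 hr compound exposure at 37 C, measured by luciferase luminescence.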

[4] = MultiTox-Fluor Cytotoxicity Assay - LYMP1-002 - Dead Cells (AID 960);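 also: 0% = DMSO and 100% = tetraoctylammonium bromide; nearly all actives have a fitted effect of over 60% in size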
Procedure, shortened: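 Dead-cell fluorescence (Ex/Em 485/520) after 16 h compound exposure at 37 C of LYMP1-002 lymphoblastoid cells in complete medium; AC50 by Hill equation, with data scaled between DMSO and 15 uM tetraoctylammonium bromide.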

[5] = Cell Viability - LYMP1-003 - Assay at 24 hr (AID 963);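 also: plate controls were DMSO only for no effect and tetraoctylammonium bromide positive control for full effect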
Procedure, shortened: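 Concentration-response qHTS: ATP loss measured by CellTiter-Glo luminescence after 24 h compound exposure at 37 C. Cells were LYMP1-003 human lymphoblastoid, 2500 per well. AC50 derived via standard Hill equation modeling.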

[6] = Cell Viability - LYMP1-003 - Assay at 40 hr (AID 964); also: % is scaled to controls: 0 for no effect and ±100 for the full control effect; nearly all actives have a fitted effect of over 60% in size
Procedure, shortened: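 Viability is taken as cellular ATP, read by CellTiter-Glo luminescence after 40 h of compound exposure at 37 C. Cells: human lymphoblastoid line LYMP1-003 at 2500/well; AC50 values derived by Hill-equation fitting of concentration-response data.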

[7] = Cell Viability - LYMP2-011 (AID 969);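 also: 0% = DMSO only and full inhibition = 92 µM tetraoctylammonium bromide; nearly all actives have a fitted effect of over 60% in size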
Procedure, shortened: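 Cytotoxicity qHTS with ATP content as read-out: lymphoblastoid cells (2500/well) exposed to compound for 24 h at 37 C, then luciferase luminescence measured. Concentration-response data fitted with the standard Hill equation to give AC50.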

[8] = Cell Viability - LYMP2-021 (AID 974); also: % is scaled to controls: 0 for no effect and ±100 for the full control effect; nearly all actives have a fitted effect of over 55% in size
Procedure, shortened: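 AC50 values come from Hill-equation fits to CellTiter-Glo luminescence (ATP content), read after 24 hour compound exposure at 37 C of 2500 LYMP2-021 lymphoblastoid cells/well; tetraoctylammonium bromide as positive control.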

[9] = Cell Viability - LYMP2-010 (AID 981); also: % is scaled to controls: 0 for no effect and ±100 for the full control effect; nearly all actives have a fitted effect of over 55% in size
Procedure, shortened: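 CellTiter-Glo ATP luminescence measured cytotoxicity after 24 h compound exposure at 37 C. LYMP2-010 cells were seeded at 2500/well, with tetraoctylammonium bromide as control; concentration-response curves gave AC50 values by the Hill equation.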

[10] = Cell Viability - LYMP2-014 (AID 983);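 also: plate controls were DMSO only for no effect and 92 µM tetraoctylammonium bromide for full effect; nearly all actives have a fitted effect of over 50% in size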
Procedure, shortened: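 Intracellular ATP loss, read by luciferase luminescence, measures acute cytotoxicity after 24 h compound exposure of lymphoblastoid LYMP2-014 cells (2500/well, 37 C). Concentration-response data fitted to the Hill equation for AC50.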

[11] = Cell Viability - LYMP2-018 (AID 985);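 also: plate controls were DMSO only for no effect and tetraoctylammonium bromide at 92 µM for full effect; nearly all actives have a fitted effect of over 50% in size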
Procedure, shortened: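 Viability read as CellTiter-Glo luminescence (cellular ATP) after 24 hr compound exposure at 37 C of 2500 LYMP2-018 lymphoblastoid cells/well, pre-plated 5 hr. Hill-equation modelling gave AC50.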

[12] = Cell Viability - LYMP2-024 (AID 988);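 also: plate controls were DMSO only for no effect and 92 µM tetraoctylammonium bromide for full effect; nearly all actives have a fitted effect of over 60% in size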
Procedure, shortened: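 Cytotoxicity was taken as a decrease in ATP (CellTiter-Glo luminescence) after 24 hr compound exposure at 37 C of LYMP2-024 lymphoblastoid cells, 2500 cells/well. Concentration-response data were fitted to the Hill equation to give AC50.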

[13] = qHTS assay for small molecule activators of the p53 signaling pathway (AID 651743; active = well fitted activation curve with a large enough effect in the signal ratio, not every such curve was filed as active; the % refers to the signal ratio; also: potency is read from the fitted curve at half-maximal effect; as to activation: % of control where 0% means no effect); settings: HCT-116 p53RE-bla, beta-lactamase FRET ratio, 16 h; activation: hits give high values
Procedure, shortened: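 Following 16 hours of compound exposure at 37 C, HCT-116 cells bearing the p53RE-bla reporter were loaded with LiveBLAzer B/G FRET substrate for 2 hours at room temperature and fluorescence intensity was recorded.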

[14] = qHTS assay for small molecule disruptors of the mitochondrial membrane potential - 1 hr assay (AID 651754; calls by dose curve; also: % is scaled to controls: 0 for no effect and ±100 for the full control effect; nearly all actives have a fitted effect of over 35% in size)
Procedure, shortened: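 Mitochondrial potential in living HepG2 cells after 1 hr compound treatment at 37C was read with Mito-MPS dye added for a further 30 min. Red aggregate and green monomer fluorescence were measured; loss of potential leaves dye as cytoplasmic monomers.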

[15] = Cellular Toxicity (caspase-3) HUV-EC-C (AID 656);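 also: 0% = DMSO basal and 100% = 100 µM tamoxifen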
Procedure, shortened: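 Read-out: luminescence proportional to caspase 3/7 activity, measured 20 min after adding Caspase-Glo 3/7 reagent. Cells (HUV-EC-C) had received compound for 16 hr at 37°C. Increases relative to DMSO and 100 uM tamoxifen gave concentration-response AC50 values.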

[16] = Cellular Toxicity (caspase-3) H-4-II-E (AID 663); settings: Potency: caspase-3 activation;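 also: cells exposed to compound for 16 hr before readout; 0% = DMSO basal and 100% = 100 µM tamoxifen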
Procedure, shortened: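 H-4-II-E rat hepatoma, 1500 cells/well, 5 hr settle at 37 °C; compound 16 hr, 37 °C, complete medium; Caspase-Glo 3/7, 20 min RT; luminescence. DMSO = 0%, 100 uM tamoxifen = 100%; Hill-equation AC50.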

[17] = MultiTox-Fluor Cytotoxicity Assay - LYMP1-003 - Live Cells (AID 962);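 also: 0% = DMSO only and full loss = 92 µM tetraoctylammonium bromide; cytotoxic hits lower the live-cell protease signal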
Procedure, shortened: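 Live-cell protease activity (GF-AFC substrate, 405/510 nm, 60 min at room temperature) after 16 h, 37 C compound exposure of human lymphoblastoid LYMP1-003 cells; concentration-response fitted to the Hill equation for AC50.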

[18] = Cell Viability - LYMP2-023 (AID 975);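 also: cellular ATP measured by luciferase luminescence as viability proxy; plate controls were DMSO only for no effect and 92 µM tetraoctylammonium bromide control for full effect; nearly all actives have a fitted effect of over 55% in size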
Procedure, shortened: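 Intracellular ATP, read by CellTiter-Glo luminescence, reports viability after 24 hr compound exposure at 37 C. 2500 lymphoblastoid cells/well (LYMP2-023) seeded 5 hr beforehand; Hill fits give AC50; positive control tetraoctylammonium bromide.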

[19] = Cell Viability - LYMP2-016 (AID 984); also: % is scaled to controls: 0 for no effect and ±100 for the full control effect; nearly all actives have a fitted effect of over 55% in size
Procedure, shortened: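 Acute toxicity in a Coriell human lymphoblastoid line is scored as loss of intracellular ATP over 24 h of treatment in complete medium. CellTiter-Glo signal is fitted across concentrations with the Hill equation to give AC50.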

[20] = MultiTox-Fluor Cytotoxicity Assay - LYMP1-001 - Dead Cells (AID 946);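 also: 0% = DMSO and 100% = tetraoctylammonium bromide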
Procedure, shortened: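 AC50 from Hill fit of concentration-response; data normalized to DMSO (basal) and 15 uM tetraoctylammonium bromide (100%). LYMP1-001 lymphoblastoid cells, 2500/well, 16 hr compound at 37 C; dead-cell protease fluorescence, Ex/Em 485/520.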

[O-][Cl+2]([O-])O
inactive: Potency [1] | outcome [2] | outcome [3] | Potency [4] | outcome [5] | Potency [6] | Potency [7] | Potency [8] | Potency [9] | Potency [10] | Potency [11] | Potency [12] | activation [13] 0.222% | Potency [14]

O=[N+]([O-])c1cccc2c([N+](=O)[O-])cccc12
inactive: Potency [1] | outcome [15] | outcome [2] | Potency [16] | outcome [3] | Potency [4] | outcome [17] | outcome [5] | Potency [6] | Potency [7] | Potency [8] | Potency [18] | Potency [9] | Potency [10] | Potency [19] | Potency [11] | Potency [12] | Potency [14]

O=C(Cl)OCc1ccccc1
inactive: Potency [1] | outcome [15] | outcome [2] | Potency [16] | outcome [20] | outcome [17] | outcome [5] | Potency [6] | Potency [7] | Potency [8] | Potency [18] | Potency [9] | Potency [19] | activation [13] -2.98% | Potency [14]

CCC[N+](=O)[O-]
inactive: Potency [1] | outcome [15] | Potency [16] | outcome [20] | outcome [3] | Potency [4] | outcome [17] | outcome [5] | Potency [6] | Potency [7] | Potency [18] | Potency [9] | Potency [10] | Potency [19] | Potency [12] | activation [13] -0.809% | Potency [14]

Nc1cc(Cl)ccc1Cl
inactive: Potency [1] | outcome [2] | Potency [16] | outcome [3] | Potency [4] | outcome [17] | outcome [5] | Potency [6] | Potency [7] | Potency [8] | Potency [18] | Potency [9] | Potency [10] | Potency [19] | Potency [11] | activation [13] -3.16% | Potency [14]

CC(C)(C)C(O)(CCc1ccc(Cl)cc1)Cn1cncn1 (configuration not stated)
inactive: Potency [1] | outcome [15] | outcome [2] | outcome [3] | Potency [4] | outcome [17] | Potency [6] | Potency [7] | Potency [8] | Potency [9] | Potency [10] | Potency [19] | Potency [11] | activation [13] -3.53% and -2.93% | Potency [14]

CC(Cl)(Cl)Cl
inactive: Potency [1] | outcome [15] | outcome [2] | Potency [16] | outcome [20] | outcome [3] | outcome [5] | Potency [6] | Potency [7] | Potency [8] | Potency [18] | Potency [9] | Potency [10] | Potency [19] | Potency [11] | Potency [12] | activation [13] -0.56% and -3.67% | Potency [14]

CC(C)(Cl)Cl
inactive: Potency [1] | outcome [15] | Potency [16] | outcome [20] | outcome [3] | Potency [4] | outcome [17] | outcome [5] | Potency [6] | Potency [7] | Potency [9] | Potency [10] | Potency [19] | Potency [11] | Potency [12] | activation [13] -1.59% | Potency [14]

Cc1ccc(N=C=O)cc1N=C=O
inactive: Potency [1] | outcome [15] | outcome [2] | Potency [16] | outcome [20] | outcome [3] | Potency [4] | outcome [5] | Potency [6] | Potency [8] | Potency [18] | Potency [10] | Potency [11] | Potency [12] | activation [13] -2.11% and -1.5%

Nc1ccc(Cl)c(Cl)c1
inactive: outcome [15] | outcome [2] | Potency [16] | outcome [20] | outcome [3] | Potency [4] | outcome [17] | outcome [5] | Potency [6] | Potency [18] | Potency [9] | Potency [10] | Potency [11] | Potency [12] | activation [13] 0.678% | Potency [14]

C=C(Cl)CSC(=S)N(CC)CC
inactive: Potency [1] | outcome [15] | outcome [2] | outcome [20] | outcome [3] | Potency [4] | outcome [17] | outcome [5] | Potency [7] | Potency [8] | Potency [18] | Potency [19] | activation [13] -1.91% | Potency [14]

Cc1ccc(N)cc1C
inactive: outcome [15] | outcome [2] | Potency [16] | outcome [3] | Potency [4] | outcome [5] | Potency [7] | Potency [8] | Potency [18] | Potency [9] | Potency [19] | Potency [11] | Potency [12] | activation [13] -1.62% | Potency [14]

CCCCNC(=O)n1c(NC(=O)OC)nc2ccccc21
inactive: Potency [1] | outcome [2] | Potency [16] | outcome [20] | outcome [3] | outcome [17] | Potency [7] | Potency [8] | Potency [18] | Potency [9] | Potency [10] | Potency [19] | Potency [11] | Potency [12] | Potency [14]
active: Potency [13] 14.1 µM
